Assay results from PMC12864922, “TDP-43 directly inhibits mRNA accumulation in neurites through modulation of mRNA stability”.
Over roughly 9,900 sequences, “r (bound/input frequency ratio)” has its median near 0.7; the highest 2% begin near 6.5. Shown is part of a subset that was picked to be rich in the highest values.

B1: ENSMUSG00000022095.66|Fam160b2 (ssRNA)
RNA: GGGAGUUCUACAGUCCGACGAUCGCUUCGAUAUCCGCAUGCUAACAACUCCAGGGGCCAGGGAGAUGAACUGCUGUCUUUGAGGCUGGCUAAAAAAACAAUCCAGUCCAGAGAGAUGGGGAGGGGGGGAGCAAGAACCCUGUCUGUUACAUUAGGUAUCAUGGAAGCUGCUAAGACUCGGCAGGUUUCUCCGAGGCUUCACGAACAGUAGUGGAGGAGACAGAGGAGGAGGCUGAGGGGAAGCCCCCUCUUCCUGCUCUACCCUCCUGGAGGCUGUUGCAAAAUUCCCAACUGCCUCCUGGCACUCUUGCGGUCGCACUAGUGUGGAAUUCUCGGGUGUCAAGG
B2: ENSMUSG00000004113.466|Cacna1b (ssRNA)
RNA: GGGAGUUCUACAGUCCGACGAUCGCUUCGAUAUCCGCAUGCUAUGAAGGUUUGUCGCAAAAAUUUAUAUUUAACAGUGUUGAGAGAGAGAGAGAGAGAGCGAGAGAGAGAGAGAUCCAGUCAUGCAACACAAAUGGGAUCUACUUUUAAACAACAGUCCUUUGACUAGUUUGCUGCCUGAAUAAUAUUUACAAACUAAACUUUGGAUUCUGCUCUUGUUUCUACAAUGAUUUUUUGUAUAAAGCAAAGUCCUUGGAUUAAAUAAAAACAACCCAAAAAAAAAAUCAAAAUCAAAACCCAGGAUCUCUUGCGGUCGCACUAGUGUGGAAUUCUCGGGUGUCAAGG
B3: ENSMUSG00000031028.203|Tub|203:207;209:214 (ssRNA)
RNA: GGGAGUUCUACAGUCCGACGAUCGCUUCGAUAUCCGCAUGCUAUCCUUUCUCUUCCCAGUUCCAGAGAUGAAACCCCUCCGAGUUAAUGUAUAAGGUUGGAAACCUUUCAGUAGGGAAUCAGGCAGUUCCCUGUUGAAAGUUGUCUGAGUUUUUGCACACCAUUCUGAUCUGAUGUGGCCUGUGCCUGGCUCCUCUAUGAGGACUUCGAGCUGUGCACAGACCUUAGCAGGACCACUGCACACUUACACACACACACACAGGCAGCCCAAGGGUUCUGGGGCUGGGCUUGGACACGCCCUCCACUCUUGCGGUCGCACUAGUGUGGAAUUCUCGGGUGUCAAGG
B4: ENSMUSG00000061578.408|Ksr2 (ssRNA)
RNA: GGGAGUUCUACAGUCCGACGAUCGCUUCGAUAUCCGCAUGCUAAUCAGUCUCUUCCCGGAGGAAGCAUCCGGGGGAAAUGUAUUCCUUCGCCCUGCAAGGAGCCAAUGGGAAGAGAGGGGACCAUAUAGUUAGAGACAUUCCCUACCCCCCGACCACUGACCCGUCCAGACCCUCGCUUCUUACAAUGCCUCUUCUUCUGCCAGACCAGCCACCUGCCCCACUAACACCAAAUGGCUUCUGUCCCUGCUUCACGUUGCAAAUCCUUCAAGACAGAAGUUUCAGAGGGGAUAGUUCCUUCUAACCUCUUGCGGUCGCACUAGUGUGGAAUUCUCGGGUGUCAAGG
B5: ENSMUSG00000031028.686|Tub (ssRNA)
RNA: GGGAGUUCUACAGUCCGACGAUCGCUUCGAUAUCCGCAUGCUAUAUUUUUGUUCAAAAUUAUCUGGAGUUUUAGACAAACUUGCAAAACUGUGCUUUUAUUAAGUGACUUUUUGAAUAAACUUUUUGGUAUUCUGAAGCAAAUGUAUUUAUUUAUUGGUAUGUGCAAUGACAAACUUGGUAUUUUCCCAUAAUGACAUUAUGUAUGUUGUAGAAUUUAGUGUUUGUCUAAGUACAGACAUGUAUCAACACAUUAAACUUGAACUGUUUGACGGCUGUGUCCUUGGUUUUCAUAGAGAAGAGAACUCUUGCGGUCGCACUAGUGUGGAAUUCUCGGGUGUCAAGG
B6: ENSMUSG00000029636.181|Wasf3 (ssRNA)
RNA: GGGAGUUCUACAGUCCGACGAUCGCUUCGAUAUCCGCAUGCUACACAGCUCUCUUCUCUCCUGUUGUCGGCACAUUUUCAAUUUUAAAAAGUACCUCACAAGAUAAACUUGAUUCAGCCAGUUGCCCGGGCAGAGACCUGACUUCCCCUCUCCUGCCCUGAUCCUUUUUACCAAAUGGCGAUUCCAUAGUCCUGGCUGAGGCAGGGGCUCAAAGUCCAGUGUCUGCUUUGCAAUUCUGGAAGGACAGCUGCUUAUUUAAAUAAGUCUGUGAUAUCCGCAGGCUUGGGUUACAGGGAGGACCUUCUCUUGCGGUCGCACUAGUGUGGAAUUCUCGGGUGUCAAGG
B7: ENSMUSG00000029028.53|Lrrc47|5:9;12:16;18:22;45:49;64:68;70:74;86:90;93:97;118:122;134:139;141:145;147:151;163:168;170:174;191:195;197:201;208:212;214:218;235:2 … (ssRNA)
RNA: GGGAGUUCUACAGUCCGACGAUCGCUUCGAUAUCCGCAUGCUAUGUCACACAAGCAUACGCACACCUGUAGAUCUUUGUAGGUGUAGCAUACCUGUAGGUAUCUGGCACACGCAUACCUGUAGAUGUCACACAAGCACACGAUAUGCUGUAGGUAUCUGGCACACCUGUAGGUGUCACACACGCACACGCACACCUGUGGGUGUCACACACGCACACCUGUAGGUGUCUGUAGCACACGCAUACCUGCAGCACACGCACACCUGUAGAUCUCUAUAGCACACGCACACCUGUAGGGGUCUGUGCUCUUGCGGUCGCACUAGUGUGGAAUUCUCGGGUGUCAAGG
B8: ENSMUSG00000028439.168|Fam219a (ssRNA)
RNA: GGGAGUUCUACAGUCCGACGAUCGCUUCGAUAUCCGCAUGCUAGAGCCAAGUGGCUGUAUGAUAUGGUAUGGUAUGGUAUGGUAUGGUAUGGUAUGGUAUGCACAUGUGUGUGCAUGUGUGUGUGCCUGUGUGUGUGCGUGUGCGUGUGUGUAUGUGUGUGCGUGUGUGUGUGUGUGUGUUGUACCCGAGUGUGUGUUGAGCCUAUCUGUCCAGGGAACCAGAUUGGUGUCCGAGAUGAGGAAAUGGCUGUGGCCUGGGAAAUCAGUGAGAGGCCGCUUGGGAAUGAGAAUGCAGUGGACUGACUCUUGCGGUCGCACUAGUGUGGAAUUCUCGGGUGUCAAGG
B9: ENSMUSG00000028439.165|Fam219a (ssRNA)
RNA: GGGAGUUCUACAGUCCGACGAUCGCUUCGAUAUCCGCAUGCUAAGCUUAAGGAAAUACAGUGAGCCAAGUGGCUGUAUGAUAUGGUAUGGUAUGGUAUGGUAUGGUAUGGUAUGGUAUGCACAUGUGUGUGCAUGUGUGUGUGCCUGUGUGUGUGCGUGUGCGUGUGUGUAUGUGUGUGCGUGUGUGUGUGUGUGUGUUGUACCCGAGUGUGUGUUGAGCCUAUCUGUCCAGGGAACCAGAUUGGUGUCCGAGAUGAGGAAAUGGCUGUGGCCUGGGAAAUCAGUGAGAGGCCGCUUGGGAAUCUCUUGCGGUCGCACUAGUGUGGAAUUCUCGGGUGUCAAGG
B10: ENSMUSG00000028439.164|Fam219a (ssRNA)
RNA: GGGAGUUCUACAGUCCGACGAUCGCUUCGAUAUCCGCAUGCUAAGAGCAAGCUUAAGGAAAUACAGUGAGCCAAGUGGCUGUAUGAUAUGGUAUGGUAUGGUAUGGUAUGGUAUGGUAUGGUAUGCACAUGUGUGUGCAUGUGUGUGUGCCUGUGUGUGUGCGUGUGCGUGUGUGUAUGUGUGUGCGUGUGUGUGUGUGUGUGUUGUACCCGAGUGUGUGUUGAGCCUAUCUGUCCAGGGAACCAGAUUGGUGUCCGAGAUGAGGAAAUGGCUGUGGCCUGGGAAAUCAGUGAGAGGCCGCUUCUCUUGCGGUCGCACUAGUGUGGAAUUCUCGGGUGUCAAGG
B11: ENSMUSG00000028439.163|Fam219a (ssRNA)
RNA: GGGAGUUCUACAGUCCGACGAUCGCUUCGAUAUCCGCAUGCUAUCUUCAAGAGCAAGCUUAAGGAAAUACAGUGAGCCAAGUGGCUGUAUGAUAUGGUAUGGUAUGGUAUGGUAUGGUAUGGUAUGGUAUGCACAUGUGUGUGCAUGUGUGUGUGCCUGUGUGUGUGCGUGUGCGUGUGUGUAUGUGUGUGCGUGUGUGUGUGUGUGUGUUGUACCCGAGUGUGUGUUGAGCCUAUCUGUCCAGGGAACCAGAUUGGUGUCCGAGAUGAGGAAAUGGCUGUGGCCUGGGAAAUCAGUGAGAGGCUCUUGCGGUCGCACUAGUGUGGAAUUCUCGGGUGUCAAGG
B12: ENSMUSG00000028439.167|Fam219a (ssRNA)
RNA: GGGAGUUCUACAGUCCGACGAUCGCUUCGAUAUCCGCAUGCUAUACAGUGAGCCAAGUGGCUGUAUGAUAUGGUAUGGUAUGGUAUGGUAUGGUAUGGUAUGGUAUGCACAUGUGUGUGCAUGUGUGUGUGCCUGUGUGUGUGCGUGUGCGUGUGUGUAUGUGUGUGCGUGUGUGUGUGUGUGUGUUGUACCCGAGUGUGUGUUGAGCCUAUCUGUCCAGGGAACCAGAUUGGUGUCCGAGAUGAGGAAAUGGCUGUGGCCUGGGAAAUCAGUGAGAGGCCGCUUGGGAAUGAGAAUGCAGUGCUCUUGCGGUCGCACUAGUGUGGAAUUCUCGGGUGUCAAGG
B13: ENSMUSG00000028439.166|Fam219a (ssRNA)
RNA: GGGAGUUCUACAGUCCGACGAUCGCUUCGAUAUCCGCAUGCUAAGGAAAUACAGUGAGCCAAGUGGCUGUAUGAUAUGGUAUGGUAUGGUAUGGUAUGGUAUGGUAUGGUAUGCACAUGUGUGUGCAUGUGUGUGUGCCUGUGUGUGUGCGUGUGCGUGUGUGUAUGUGUGUGCGUGUGUGUGUGUGUGUGUUGUACCCGAGUGUGUGUUGAGCCUAUCUGUCCAGGGAACCAGAUUGGUGUCCGAGAUGAGGAAAUGGCUGUGGCCUGGGAAAUCAGUGAGAGGCCGCUUGGGAAUGAGAAUCUCUUGCGGUCGCACUAGUGUGGAAUUCUCGGGUGUCAAGG
B14: ENSMUSG00000028439.169|Fam219a (ssRNA)
RNA: GGGAGUUCUACAGUCCGACGAUCGCUUCGAUAUCCGCAUGCUAAGUGGCUGUAUGAUAUGGUAUGGUAUGGUAUGGUAUGGUAUGGUAUGGUAUGCACAUGUGUGUGCAUGUGUGUGUGCCUGUGUGUGUGCGUGUGCGUGUGUGUAUGUGUGUGCGUGUGUGUGUGUGUGUGUUGUACCCGAGUGUGUGUUGAGCCUAUCUGUCCAGGGAACCAGAUUGGUGUCCGAGAUGAGGAAAUGGCUGUGGCCUGGGAAAUCAGUGAGAGGCCGCUUGGGAAUGAGAAUGCAGUGGACUGAAAGCACCUCUUGCGGUCGCACUAGUGUGGAAUUCUCGGGUGUCAAGG

Biological target: TDP-43 (Homo sapiens, UniProt Q13148 1-414)
Sequence (Q13148 whole entry): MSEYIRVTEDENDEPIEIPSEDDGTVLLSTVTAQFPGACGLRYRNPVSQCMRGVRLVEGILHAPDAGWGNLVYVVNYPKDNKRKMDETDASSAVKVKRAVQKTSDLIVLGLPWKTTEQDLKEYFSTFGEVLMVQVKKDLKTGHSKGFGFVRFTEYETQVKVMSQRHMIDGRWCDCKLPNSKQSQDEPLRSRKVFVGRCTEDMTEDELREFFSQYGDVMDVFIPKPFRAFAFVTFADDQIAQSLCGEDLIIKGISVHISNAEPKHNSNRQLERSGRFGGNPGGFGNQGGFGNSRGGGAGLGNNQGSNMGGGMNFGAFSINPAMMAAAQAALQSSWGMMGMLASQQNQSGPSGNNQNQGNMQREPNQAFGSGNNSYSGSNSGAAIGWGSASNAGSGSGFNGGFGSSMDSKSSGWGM
Experiment: RNA Bind-n-Seq with designed 260-mer pool; 25 mM Tris-HCl, 150 mM KCl, 3 mM MgCl2, BSA (printed 500 mg/mL), 20 units/mL SUPERase IN; pH not stated; 500 nM RNA pool, 1 h, 4 C; TDP-43 5, 50, 500 nM; high values mean tight binding
Settings: protein: recombinant; tags: SBP (GST cleaved off with PreScission; pGEX-GST-SBP)
How it was run: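 The incubation lasted 1 h at 4 °C and used 500 nM of an in vitro-transcribed 260-nt 3′ UTR oligo pool with recombinant SBP-tagged TDP-43 at 5, 50 or 500 nM immobilized on streptavidin beads. It took place in 25 mM Tris-HCl, 150 mM KCl, 3 mM MgCl2, BSA and SUPERase IN. Bound RNA was washed, eluted with biotin, converted to cDNA, PCR-amplified and sequenced to give R, each oligo's normalized abundance in the bound sample divided by that in input. Two independent protein batches provided the duplicates.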

Binder | binding signal
B1 | 0.965 R (bound/input frequency ratio)
B2 | 0.589 R (bound/input frequency ratio)
B3 | 1.57 R (bound/input frequency ratio)
B4 | 1.09 R (bound/input frequency ratio)
B5 | 0.181 R (bound/input frequency ratio)
B6 | 0.344 R (bound/input frequency ratio)
B7 | 0.453 R (bound/input frequency ratio)
B8 | 7.15 R (bound/input frequency ratio)
B9 | 6.33 R (bound/input frequency ratio)
B10 | 8.42 R (bound/input frequency ratio)
B11 | 5.79 R (bound/input frequency ratio)
B12 | 6.28 R (bound/input frequency ratio)
B13 | 6.86 R (bound/input frequency ratio)
B14 | 6.41 R (bound/input frequency ratio)
